# Pf growth 96h: Primary qHTS for delayed death inhibitors of the malarial parasite plastid, 96 hour incubation; Potency, µM (series often up to 28.7 µM), without a hit: at the top dose activity change, negative = inhibition, actives largely listed as inhibitors; 6.9% of 320,000 active; P. falciparum luciferase reporter growth, 96 h; further: potency means the concentration at half of the fitted maximal effect; on the % scale 0 is the no-effect control and ±100 the full control effect
#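 96 h incubation, 37 C, 5% CO2, of luciferase-reporter P. falciparum-infected RBCs (2% hematocrit, 0.05% parasitemia final) with test compounds; endpoint luminescence.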
# HCMV antiviral: qHTS Assay for inhibitors of the human cytomegalovirus (HCMV) | HFF cells, HCMV-luciferase reporter, 72 h; active compounds read low | activity change, negative = inhibition, % at 57.5 µM | 4.5% of 410,000 active; in the data active means activity change below about -60%; inconclusive means no clear call, values can overlap the other calls; inactive means above about -39%; further: on the % scale 0 is the no-effect control and ±100 the full control effect
#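 Luciferase read-out from HCMV-luciferase-infected HFFs (MOI 1 PFU/cell) 72 h post infection at 37C; compounds added after 16 h cell attachment; activity normalized between buffer-only basal and Salinomycin (10uM) inhibitor controls.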
# Pf growth 48h: Primary qHTS for delayed death inhibitors of the malarial parasite plastid, 48 hour incubation. P. falciparum luciferase growth in erythrocytes, 48 h. Potency, µM (titrated, usually from 28.7 µM), inactives show top-dose activity change, negative = inhibition, usual class: inhibitors. 5.9% of 310,000 active. AID 504832, 2011; further: potency means the concentration at half of the fitted maximal effect; on the % scale 0 is the no-effect control and ±100 the full control effect
#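 Firefly luciferase activity from engineered P. falciparum reports growth; inhibitors lower the luminescent signal. Cultures contained 2% hematocrit erythrocytes at 0.1% final parasitemia.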
# Shiga inhibitor: A qHTS for Small Molecule Inhibitors of Shiga Toxin | Vero cells, Shiga toxin protein synthesis inhibition reporter | AID 2315, 2010 | 9.2% of 290,000 active | inhibition, % at 38.7 µM; in the data active means inhibition mostly above about 28%, no sharp cut-off; inactive means mostly below about 43%; further: 0% is about no effect
# Cycloheximide cs: Cycloheximide Counterscreen for Small Molecule Inhibitors of Shiga Toxin | cell reporter, cycloheximide protein synthesis inhibition counterscreen | max response, % | 12% of 300,000 active | AID 2314, 2010; in the data active means max response mostly above about 13%, no sharp cut-off; inactive means mostly below about 14%; further: read at 38.3 µM for the half of the compounds with a filed dose; 0% is about no effect
# An asterisk follows results filed as active; ? = inconclusive; . = not tested or not shown; + = active, no number; [ ] = another dose, or the depositor's remark. Most compounds without a hit are left out; they make up all but 20% or so of the library. Unless noted, the call rests on the fitted dose curve; in most records, active means well fitted inhibition curve with a large enough effect; inconclusive means small, poorly fitted or top-dose-only effect, or another doubt; inactive means no such curve, though single readings can be large or run the other way.
SMILES,Pf growth 96h,HCMV antiviral,Pf growth 48h,Shiga inhibitor,Cycloheximide cs
CCOc1ccccc1-c1nc(-c2ccc(-c3ccccc3)nc2OCC)no1,.,-5,.,.,.
Clc1ccc(Sc2cnc3ccccc3n2)cc1,26%,-8,38%,85*,38*
Cc1ccc2c(c1)S/C(=C\c1cccc[n+]1C)N2CCO,-9%,-97*,3.3µM*,-4,-2
O=C(CNCc1cccs1)Nc1ccc(OC(F)(F)F)cc1,10µM*,3,22%,82*,20*
Cc1ccc(-c2noc(CCC(=O)Nc3cc(C)ccn3)n2)cc1,?,-71*,47%,-5,-3
CCOc1ccc(NC(=O)Cn2c(=O)n(CCCC(=O)NCCc3ccc(Cl)cc3)c(=O)c3ccccc32)cc1,.,-4,.,.,.
O=C(NCC1COc2ccccc2O1)c1ccc(NC(=O)c2ccco2)cc1 (centres undefined),2%,?,?,-3,-2
Cc1cccc(NC(=O)Cn2c(=O)n(CCC(=O)NC3CCCC3)c(=O)c3ccccc32)c1,2.1µM*,-10,4%,-1,-4
CN(CCCC1CCCC1)C(=O)c1cc(COc2ccc(F)cc2F)on1,6%,15,-10%,58*,22*
COc1ccc2cc3c(N)nn(C(=O)C4CCC(C(C)(C)C)CC4)c3nc2c1 (centres undefined),?,-79*,?,-15,-5
Cc1cccc(NC(=O)c2cnn3ccccc23)c1C,135%,-39,107%,78*,50*
CN(C(=O)c1cccc(NC(=O)Cc2cccc(NC(=O)C3CCN(C(=O)C4CCCC4)CC3)c2)c1)C1CC1,.,0,.,.,.
COc1ccc2cc(C#N)c(SCC(=O)N3CCCC3)nc2c1,138%,66,-24%,14,3
COc1ccccc1N1CCN(C(=O)/C=C/c2cccs2)CC1,11%,-18,?,54*,18*
O=C(O)c1ccc(N=Nc2c(O)ccc3ncccc23)cc1,57%,?,?,65,22*
Cc1ccc(Sc2ncnc(N)c2[N+](=O)[O-])cc1,0%,-17,?,-11,-2
O=C(CCc1ccccc1)NCCc1ccc(F)cc1,-4%,-3,9%,29,27*
CCOC(=O)Cc1csc(N/N=C/c2ccccc2)n1,5%,-29,180%,104*,61*
Cc1ccc(CNC(=O)Cn2cnc3c(OCc4ccccc4)ncnc32)o1,.,-14,.,.,.
C=CCNC(=O)c1ccc(CN2CCC(Cc3ccccc3)CC2)cc1,-15%,31,10µM*,-12,1
COC(=O)c1sc2cnccc2c1N,.,-9,.,-18,-2
Cc1nc(Nc2ccc(Cl)cc2Cl)sc1C(=O)Nc1ccccc1,12µM*,-14,?,-7,-1
CN(C)c1ncnc(N(C)C)c1[N+](=O)[O-],8%,-9,36%,-9,-5
CCOC(=O)C1(CCOc2ccccc2)CCN(Cc2cccc(OC)c2OC)CC1,10µM*,-3,?,-25,-2
CC1CN(C(=O)Nc2ccc(Br)cc2Cl)CC(C)O1 (centres undefined),?,-18,-13%,-1,1
SMILES,Pf growth 96h,HCMV antiviral,Pf growth 48h,Shiga inhibitor,Cycloheximide cs
Cc1nnc(NC(=O)c2ccccc2-c2ccccc2C(=O)O)s1,16%,-35,5%,2,-1
N#Cc1ccc(Cl)cc1NC(=O)CNCc1cccs1,40%,8,4%[0.00184 µM],13,7
CCCNC(=O)c1onc(CSc2ccc(Cl)cc2)c1C(=O)NCCOC,.,-39,.,.,.
N#C/C(=C\c1ccc(OCc2ccc(C(=O)O)cc2)cc1)C(=O)N1CCOCC1,215%,-4,212%,179*,99*
Cc1cc(NC(=O)c2ccccc2F)n(-c2nc3ccccc3[nH]2)n1,23%[5.75 µM],0,-79%,68,16
CSc1ccc(/C=N\Nc2nncn2N)cc1,36%,?,-12%,76*,28*
CCC(=O)Nc1cccc(NC(=O)CSc2nc3c(c(=O)n(C)c(=O)n3C)n2C)c1,10%,-21,-22%,-13,6
NC(=O)NCCN1CCN(c2ncc(C(F)(F)F)cc2Cl)CC1,11%,-3,39%,20,3
Cc1ccc(-n2nnnc2-c2cnn(-c3cccc(F)c3)c2C(F)(F)F)cc1,-2%,-75*,-13%,-2,1
COCCNC(=O)C(c1ccc(Cl)cc1)N(Cc1ccco1)C(=O)CCC(=O)Nc1ccccn1 (centres undefined),13µM*,-26,0%,-11,-3
COc1ccc(NC(=O)CC2C(=O)N(Cc3ccco3)C(=S)N2C(C)C)cc1 (centres undefined),1%,-18,?,15,-2
Cc1nn(C(C)C(=O)NC2CCCCC2)c(=O)c2nn(-c3ccccc3)c(C)c12 (centres undefined),12µM*,?,-3%,-3,12
COCCn1c(C)cc(O)c(C(c2ccccc2)N2CCN(c3ccccc3)CC2)c1=O (centres undefined),.,4,.,.,.
CC(NC(=O)Nc1ccc(Cl)cc1)C(c1cccs1)N1CCOCC1 (centres undefined),?,-11,?,-1,-2
COc1ccccc1NC(=O)Nc1ccccc1C(N)=O,37%,-21,35%,19,19
CC(C)COC(=O)N1CCCCC1c1cc(C(=O)Nc2ccccc2)no1 (centres undefined),.,3,.,.,.
CCOC(=O)c1ccc(NCc2cccnc2)cc1,11%,4,56%,45,15*
Cc1ccc(NC(=O)CCn2c(=O)c3cccn3c3ccccc32)cc1C,13%,-20,?,26*,11
Cn1c(/C=N/c2nc3ccccc3[nH]2)nc2ccccc21,.,-104*,13%,23,0
COc1cc(OC)c(NC(=O)Cn2cnc3sc(C)c(S(=O)(=O)N4CCOCC4)c3c2=O)cc1Cl,1%,18,?,-5,-6
CCOC(=O)c1oc2ccccc2c1COC(=O)CNC(=O)c1ccco1,33%,-19,-21%,.,.
COc1cccc(CCc2nnc(CCC(=O)N3CCN(Cc4ccccn4)CC3)o2)c1,-3%,-1,-8%,4,-2
COc1cccc(/C=N/Nc2nc(C)cc(=O)[nH]2)c1OC,-5%,89,48%,45*,21*
